The results in this text go back to PubChem BioAssay (Tox21).

The structures appear in SMILES notation. Values joined by “and” are separate entries in the source; they are usually repeats but may differ in a detail not shown here. Equal entries are not always repeated. Some compounds were tested as several samples or in several runs, with calls that do not always agree. Active and inactive are the calls of the source. Unless noted, the call rests on the fitted dose curve; in most records, active means well fitted curve in the direction sought with a large enough effect in the repeat runs; inconclusive means weak or mixed curves; inactive means no such curve, though single readings can be large; an effect the other way counts as inactive or inconclusive.

Test [1] can be described thus: qHTS assay to identify small molecule antagonists of the thyroid receptor (TR) signaling pathway - cell viability counter screen (AID 743064). Further: nearly all actives have a fitted effect of over 50% in size. Further: potency means the concentration at half of the fitted maximal effect. In outline:
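GH3.TRE-Luc rat pituitary cells carrying a TRE-luciferase reporter were treated with compound plus 1 nM T3 (final) for 23.5 h at 37 °C. Viability was then read in the same wells by CellTiter-Fluor fluorescence after a further 30 min.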

Test [2] in a line: qHTS assay to identify small molecule antagonists of the thyroid receptor (TR) signaling pathway (AID 743065). Further: nearly all actives have a fitted effect of over 55% in size. Further: potency means the concentration at half of the fitted maximal effect. The method in brief:
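GH3.TRE-Luc rat pituitary cells (two TREs driving luciferase) were dosed with compound, then stimulated with 1 nM T3 (final) for 23.5 h at 37 C. ONE-Glo luminescence was the read-out, with CellTiter-Fluor fluorescence as the cytotoxicity counter-screen.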

The test system of test [3] is thyroid hormone receptor (rat, GH3 cells). Description: qHTS assay to identify small molecule agonists of the thyroid receptor (TR) signaling pathway (AID 743066; calls by dose curve). (qHTS replaces the single test concentration by a dilution series.)
Test [4] can be described thus: qHTS assay to identify small molecule antagonists of the estrogen receptor alpha (ER-alpha) signaling pathway - cell viability counter screen (AID 743074; calls by dose curve;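 further: HEK293 cells carrying ER-alpha-UAS-bla reporter stimulated with 17beta-estradiol; nearly all actives have a fitted effect of over 45% in size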; further: potency means the concentration at half of the fitted maximal effect).
Test [5] addresses Estrogen receptor (Homo sapiens) (UniProt P03372). Description: qHTS assay to identify small molecule agonists of the estrogen receptor alpha (ER-alpha) signaling pathway (AID 743075; calls by dose curve;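 further: HEK293 GripTite cells with ER-alpha and UAS-driven beta-lactamase reporter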; further: potency means the concentration at half of the fitted maximal effect).
For test [6] the target is unchanged. The test can be described thus: qHTS assay to identify small molecule agonists of the estrogen receptor alpha (ER-alpha) signaling pathway using the BG1 cell line (AID 743079). Further: nearly all actives have a fitted effect of over 20% in size. Further: potency means the concentration at half of the fitted maximal effect.
Test [7] can be described thus: qHTS assay to identify small molecule antagonists of the estrogen receptor alpha (ER-alpha) signaling pathway using the BG1 cell line - cell viability counter screen (AID 743081).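 Further: compound given together with 17beta-estradiol as the ER stimulus; series mostly up to about 70 µM; nearly all actives have a fitted effect of over 45% in size.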
For a further test, the target named is Aromatase (Homo sapiens) (UniProt P11511). Description: qHTS assay to identify aromatase inhibitors (AID 743083). Further: nearly all actives have a fitted effect of over 55% in size. Further: potency means the concentration at half of the fitted maximal effect.
Sequence of Aromatase (Homo sapiens) (P11511 whole entry, looked up): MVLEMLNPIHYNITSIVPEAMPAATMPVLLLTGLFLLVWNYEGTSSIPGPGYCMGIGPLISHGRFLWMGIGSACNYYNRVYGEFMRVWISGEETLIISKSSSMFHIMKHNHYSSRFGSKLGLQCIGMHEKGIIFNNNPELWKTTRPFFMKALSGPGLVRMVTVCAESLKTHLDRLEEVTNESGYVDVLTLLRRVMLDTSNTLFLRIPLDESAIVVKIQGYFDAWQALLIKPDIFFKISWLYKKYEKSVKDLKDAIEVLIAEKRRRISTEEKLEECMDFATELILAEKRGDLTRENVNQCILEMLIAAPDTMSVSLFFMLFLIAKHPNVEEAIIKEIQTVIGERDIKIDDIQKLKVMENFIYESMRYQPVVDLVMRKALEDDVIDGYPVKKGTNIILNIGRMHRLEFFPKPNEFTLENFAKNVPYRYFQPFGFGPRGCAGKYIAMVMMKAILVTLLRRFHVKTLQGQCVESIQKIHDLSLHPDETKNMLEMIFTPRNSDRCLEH
Test [8] can be described thus: qHTS assay to identify aromatase inhibitors - cell viability counter screen (AID 743084).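 Further: cells stimulated with testosterone during compound exposure; nearly all actives have a fitted effect of over 55% in size.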 Further: potency means the concentration at half of the fitted maximal effect.
The nature of test [9]: qHTS assay to identify small molecule that activate the aryl hydrocarbon receptor (AhR) signaling pathway - cell viability counter screen (AID 743086). Further: nearly all actives have a fitted effect of over 45% in size. Further: potency means the concentration at half of the fitted maximal effect. In outline: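 HepG2-AhR-luc (HG2L7.5c1) cells, 4000/well, treated 24 h at 37 C with compound; viability measured as CellTiter-Fluor fluorescence after 30 min in the same wells as the luciferase read.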
Test [10] addresses Peroxisome proliferator-activated receptor gamma (Homo sapiens) (UniProt P37231). Description: qHTS assay to identify small molecule agonists of the peroxisome proliferator-activated receptor gamma (PPARg) signaling pathway (AID 743094; active means well fitted activation curve with a large enough effect in the signal ratio in the repeat runs, not every such curve was filed as active; inconclusive means weak or mixed curves, or effect the other way; inactive means no such curve, though single readings can be large or run the other way; the % refers to the signal ratio). The method in brief: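 Quantitative HTS agonist mode: stable HEK293H line with UAS-beta-lactamase reporter under PPARg control, 17 h compound exposure at 37C, fluorescence after 1 h FRET substrate loading at room temperature.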

Test [11] is described as follows: qHTS assay to identify small molecule antagonists of the estrogen receptor alpha (ER-alpha) signaling pathway using the BG1 cell line (AID 743080; calls by dose curve;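 further: BG1 cells stimulated with 17beta-estradiol alongside compound; series mostly up to about 70 µM; nearly all actives have a fitted effect of over 25% in size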). The method in brief: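 BG1Luc4E2, endogenous ER-alpha, 4xERE-luc; 5 d charcoal-stripped FBS, phenol red free; 24 h plating; cpd + 17beta-estradiol 21.5 h, 37 C/5% CO2; CellTiter-Fluor viability 30 min, then ONE-Glo luciferase 30 min RT.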

Test [12] has as its target Estrogen receptor (Homo sapiens) (UniProt P03372). The test can be described thus: qHTS assay to identify small molecule antagonists of the estrogen receptor alpha (ER-alpha) signaling pathway (AID 743069; active means well fitted curve in the direction sought with a large enough effect in the signal ratio in the repeat runs, not every such curve was filed as active; inconclusive means weak or mixed curves, or effect the other way; inactive means no such curve, though single readings can be large or run the other way; the % refers to the signal ratio). In outline: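 Reporter cells (ER-alpha-bla, HEK293 background) are conditioned overnight in stripped-serum medium (2% charcoal-stripped FBS). Compound and 17beta-estradiol exposure runs 18 hr at 37C, 5% CO2.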

Test [13] can be described thus: qHTS assay to identify small molecule antagonists of the peroxisome proliferator-activated receptor gamma (PPARg) signaling pathway - cell viability counter screen (AID 743194). Further: nearly all actives have a fitted effect of over 55% in size. Further: potency means the concentration at half of the fitted maximal effect. In outline:
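Cytotoxicity counter screen in PPARg-bla HEK293H cells, same wells as reporter assay. Compounds plus 50 nM rosiglitazone (final) for 17 h at 37 C, then viability read by CellTiter-Glo luminescence.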

A short description of test [14]: qHTS assay for small molecule agonists of the antioxidant response element (ARE) signaling pathway (AID 743202; active means well fitted activation curve with a large enough effect in the signal ratio in the repeat runs, not every such curve was filed as active; inconclusive means weak or mixed curves, or effect the other way; inactive means no such curve, though single readings can be large or run the other way; the % refers to the signal ratio; further: potency means the concentration at half of the fitted maximal effect). In outline: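 Agonist mode reporter screen: HepG2 cells with ARE-controlled beta-lactamase are incubated with test compounds for 16 h at 37 C, and beta-lactamase activity is measured as fluorescence of cleaved B/G FRET substrate.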
A short description of test [15]: qHTS assay for small molecule agonists of the antioxidant response element (ARE) signaling pathway - cell viability counter screen (AID 743203; calls by dose curve; further: nearly all actives have a fitted effect of over 55% in size; further: potency means the concentration at half of the fitted maximal effect). In outline:
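Seeded at 2,000 cells/well, ARE-bla HepG2 cells were incubated 5 hrs before compound addition. After 16 hrs of treatment at 37C with 5% CO2, CellTiter-Glo reagent was added and luminescence read 30 min later.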

Test [16] can be described thus: qHTS assay for small molecule activators of the heat shock response signaling pathway - cell viability counter screen (AID 743209). Further: nearly all actives have a fitted effect of over 50% in size. Further: potency means the concentration at half of the fitted maximal effect. The method in brief:
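First, HSE-bla HeLa cells were seeded at 1500 cells/well and kept overnight at 37 C. Next, compounds were pinned in and incubated 5 h. After the FRET substrate step, CellTiter-Glo was added and luminescence read 30 min later.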

Test [17] deals with Aryl hydrocarbon receptor (Homo sapiens) (UniProt P35869). The test can be described thus: qHTS assay to identify small molecule that activate the aryl hydrocarbon receptor (AhR) signaling pathway (AID 743085). Further: nearly all actives have a fitted effect of over 15% in size. Further: potency means the concentration at half of the fitted maximal effect.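 On activation: HG2L7.5c1 human HepG2 liver cells with stably integrated DRE-driven firefly reporter; series mostly up to about 70 µM.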 The method in brief: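 HepG2 cells (HG2L7.5c1) stably carrying a firefly luciferase reporter driven by 20 dioxin responsive elements were exposed to compound for 24 h at 37C after a 5 h settling period; luminescence rise (ONE-Glo) indicated activation.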
Sequence of Aryl hydrocarbon receptor (Homo sapiens) (P35869 whole entry, looked up): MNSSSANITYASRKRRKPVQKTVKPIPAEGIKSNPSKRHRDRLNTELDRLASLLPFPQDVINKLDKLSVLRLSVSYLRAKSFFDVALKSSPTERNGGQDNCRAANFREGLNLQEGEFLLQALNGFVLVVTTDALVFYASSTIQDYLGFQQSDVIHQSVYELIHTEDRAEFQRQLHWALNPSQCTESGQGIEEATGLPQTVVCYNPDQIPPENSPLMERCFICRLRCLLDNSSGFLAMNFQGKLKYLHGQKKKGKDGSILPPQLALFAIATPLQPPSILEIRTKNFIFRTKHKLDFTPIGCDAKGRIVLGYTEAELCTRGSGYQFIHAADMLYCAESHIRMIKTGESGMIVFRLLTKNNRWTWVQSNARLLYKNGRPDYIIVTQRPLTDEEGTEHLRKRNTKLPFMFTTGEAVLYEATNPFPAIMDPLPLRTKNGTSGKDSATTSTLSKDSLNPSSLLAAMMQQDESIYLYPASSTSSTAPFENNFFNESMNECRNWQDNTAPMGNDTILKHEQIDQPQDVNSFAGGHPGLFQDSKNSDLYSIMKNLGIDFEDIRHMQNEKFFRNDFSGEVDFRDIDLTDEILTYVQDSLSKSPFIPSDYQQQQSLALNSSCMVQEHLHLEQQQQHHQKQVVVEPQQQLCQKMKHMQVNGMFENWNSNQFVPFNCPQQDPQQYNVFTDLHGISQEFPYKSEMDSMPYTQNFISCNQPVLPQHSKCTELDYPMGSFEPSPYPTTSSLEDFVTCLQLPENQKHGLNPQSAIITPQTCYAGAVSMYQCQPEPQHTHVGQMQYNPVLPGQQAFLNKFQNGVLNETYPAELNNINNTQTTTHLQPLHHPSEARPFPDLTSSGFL

Test [18] in a line: qHTS assay for small molecule activators of the heat shock response signaling pathway (AID 743210; active means well fitted activation curve with a large enough effect in the signal ratio in the repeat runs, with a control signal flat, not every such curve was filed as active; inconclusive means weak or mixed curves; the % refers to the signal ratio;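 further: HeLa cells with beta-lactamase reporter driven by heat shock elements; series mostly up to about 63 µM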). The method in brief:
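Quantitative high-throughput format using an engineered HeLa line in which heat shock response elements drive beta-lactamase; after 5 h with compound, cells received a B/G FRET substrate and fluorescence was read.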

Sequence of Peroxisome proliferator-activated receptor gamma (Homo sapiens) (P37231 whole entry, looked up): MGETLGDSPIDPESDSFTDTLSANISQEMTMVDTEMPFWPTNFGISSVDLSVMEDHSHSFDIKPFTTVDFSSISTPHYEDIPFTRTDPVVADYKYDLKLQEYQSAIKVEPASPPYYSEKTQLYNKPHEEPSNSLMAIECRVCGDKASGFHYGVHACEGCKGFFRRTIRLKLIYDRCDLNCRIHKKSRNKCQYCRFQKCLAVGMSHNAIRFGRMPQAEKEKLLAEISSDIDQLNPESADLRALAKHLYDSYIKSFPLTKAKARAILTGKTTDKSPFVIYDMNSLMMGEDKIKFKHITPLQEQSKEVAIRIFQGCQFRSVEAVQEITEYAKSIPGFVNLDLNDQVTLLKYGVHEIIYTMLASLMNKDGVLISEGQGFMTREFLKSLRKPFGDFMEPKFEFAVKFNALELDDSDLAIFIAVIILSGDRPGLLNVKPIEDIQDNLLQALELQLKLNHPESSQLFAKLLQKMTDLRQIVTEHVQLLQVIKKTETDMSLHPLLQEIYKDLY
Sequence of Estrogen receptor (Homo sapiens) (P03372 whole entry, looked up): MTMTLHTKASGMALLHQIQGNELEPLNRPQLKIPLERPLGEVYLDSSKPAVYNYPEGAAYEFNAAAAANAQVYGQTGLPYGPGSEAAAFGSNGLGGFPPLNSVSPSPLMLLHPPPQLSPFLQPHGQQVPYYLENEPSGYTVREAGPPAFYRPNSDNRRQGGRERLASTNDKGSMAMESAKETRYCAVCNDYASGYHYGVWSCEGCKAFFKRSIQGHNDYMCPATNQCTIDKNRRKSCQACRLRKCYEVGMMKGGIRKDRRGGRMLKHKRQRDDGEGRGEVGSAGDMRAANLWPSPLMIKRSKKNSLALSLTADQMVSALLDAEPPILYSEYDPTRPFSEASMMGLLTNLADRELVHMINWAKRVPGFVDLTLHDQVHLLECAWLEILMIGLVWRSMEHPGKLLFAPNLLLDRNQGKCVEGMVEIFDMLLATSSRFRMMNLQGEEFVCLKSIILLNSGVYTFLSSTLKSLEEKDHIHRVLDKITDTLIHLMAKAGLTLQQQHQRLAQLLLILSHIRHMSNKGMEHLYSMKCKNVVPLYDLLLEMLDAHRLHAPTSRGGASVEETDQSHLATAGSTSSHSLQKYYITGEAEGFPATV

Consider `C[C@@H]1C[C@H]2[C@@H]3C[C@H](F)C4=CC(=O)C=C[C@]4(C)[C@@]3(Cl)[C@@H](O)C[C@]2(C)[C@H]1C(=O)COC(=O)C(C)(C)C`, for which the Potency result in test [1], in test [2], in test [3], in test [4], in test [5] and in test [6] was “inactive” in each case. The Potency entry (in [7]; with Aromatase (Homo sapiens); in test [8]; in test [9]; in test [10]) was “inactive” in each case.
Regarding `Oc1ccc(Cl)c2c1CCC2`, the Potency result in test [1], in test [2], in test [3], in [4], in [5] and in [6] was “inactive” throughout. For the same molecule, the Potency entry (in test [11]; in test [7]; in the test with Aromatase (Homo sapiens); in [8]) was “inactive” throughout.
Consider `CCSCC`, for which the Potency entry in [1], in [2], in [3], in test [12], in test [4] and in test [5] was “inactive” each time. In addition, the Potency entry (in test [6]; in [11]; in [7]; with Aromatase (Homo sapiens); in test [8]; in test [10]) was “inactive” in each case. In addition, the Potency entry in test [13], in [14], in test [15] and in [16] was “inactive” in each case.
For the molecule `Cc1cccc(C)c1NC(=O)C1CCCCN1C` (stereo not drawn), the Potency entry in test [1], in [2], in [3], in test [12], in [4] and in [5] was “inactive” throughout. The Potency entry (in test [6]; in [11]; in the test with Aromatase (Homo sapiens); in test [8]; in test [17]; in test [10]) was “inactive” in each case.
For the molecule `CC(=O)OCC(=O)[C@@]1(O)CC[C@H]2[C@@H]3C[C@H](C)C4=CC(=O)C=C[C@]4(C)[C@H]3[C@@H](O)C[C@@]21C`, the Potency entry in [1], in test [2], in [3], in test [4], in test [5] and in test [7] was “inactive” throughout. Besides, the Potency entry (with Aromatase (Homo sapiens); in test [8]; in test [9]; in [10]) was “inactive” each time. Also, the Potency in test [6] was 18.8 µM (active).
Regarding `Clc1nc(C(Cl)(Cl)Cl)c(Cl)c(Cl)c1Cl`, the Potency is 21.7 µM (active) in [1]; 17.2 µM (active) in test [2]; 61.1 µM (active) in [17]; 38.9 µM (active) in test [13]; 30.6 µM (active) in test [15]; 17.4 µM (active) in test [16]. The Potency entry in [3], in test [4], in test [5], in test [7] and in test [9] was “inactive” throughout.
Take `Cc1cc(-c2ccc(N=Nc3ccc4c(S(=O)(=O)O)cc(S(=O)(=O)O)c(N)c4c3O)c(C)c2)ccc1N=Nc1ccc2c(S(=O)(=O)O)cc(S(=O)(=O)O)c(N)c2c1O`: the Potency entry in test [1], in [3], in test [12], in test [5], in [7] and in test [10] was “inactive” in each case. Also, the Potency in [2] was 23.7 µM (active); with Aromatase (Homo sapiens) it was 26.6 µM (active); in test [8], 23.7 µM (active); in test [9] it was “inactive and 29.8 µM (active)”.
In the case of `CSCCC(N)C(=O)O` (stereo not drawn), the Potency result in test [1], in test [2], in [3], in [12], in test [4] and in test [5] was “inactive” in each case. Also, the Potency result (in test [6]; in test [11]; in test [7]; in the test with Aromatase (Homo sapiens); in test [8]; in test [9]) was “inactive” each time. Further, in [10], the Potency entry was “inactive”.
On to `C1CCc2nnnn2CC1`, for which the Potency result in [1], in [2], in test [3], in test [12], in test [4] and in test [5] was “inactive” throughout. The Potency result in test [6], in [11], in test [7], in test [8], in test [9] and in test [10] was “inactive” in each case.
Take `COC(=O)C(CN)c1c[nH]c2ccc(OC)cc12` (stereo not drawn): the Potency entry in test [1], in [2], in test [3], in [12], in test [4] and in test [5] was “inactive” throughout. Also, the Potency result (in [6]; in test [11]; in [7]; in the test with Aromatase (Homo sapiens); in [8]; in test [10]) was “inactive” each time.
In the case of `CCCOC(=O)c1ccc(O)cc1`, the Potency entry in test [1], in test [2], in test [3], in test [12], in [4] and in [7] was “inactive” each time. Also, the Potency entry (with Aromatase (Homo sapiens); in test [8]; in test [10]; in [15]; in [16]) was “inactive” throughout. For the same molecule, the Potency in test [5] is 26.8 µM [activator] (active) and 24.5 µM [inconclusive] (active); in test [6], 21.1 µM (active) and 16.1 µM (active); in [14], 17.2 µM (active). Also, the result in test [18] was inactive.
In the case of `C(=C\c1ccncc1)/c1ccccc1`, the Potency result in [1], in test [2], in test [3], in test [12], in test [4] and in test [5] was “inactive” each time. The Potency entry in test [7], in test [8] and in [9] was “inactive” throughout. Also, the Potency was 13.3 µM (active) in test [6]; “inactive and 21.1 µM (active)” with Aromatase (Homo sapiens).
Take `NCc1cccc(C2CCN(C(=O)c3ccc(C#Cc4ccccc4F)o3)CC2)c1`: the Potency is 7.7 µM (active) in test [1]; 7.7 µM (active) in [2]; 54.9 µM (active) in test [4]; 68.6 µM (active) with Aromatase (Homo sapiens); 61.1 µM (active) in test [8]; 19.5 µM (active) in [13]. Moreover, the Potency in test [15] is 48.6 µM (active). Besides, the Potency result in test [3], in test [5], in test [17] and in [10] was “inactive” throughout.
Regarding `Nc1nc(NC2CC2)c2ncn([C@@H]3C=C[C@@H](CO)C3)c2n1`, the Potency result in test [1], in test [2], in test [3], in test [12], in [4] and in [5] was “inactive” throughout. Moreover, the Potency result (in test [7]; with Aromatase (Homo sapiens); in [8]; in test [9]; in [10]) was “inactive” each time. Moreover, the Potency in [6] was 2.66 µM (active); in [17] it was 8.41 µM (active).
